Screening results from PubChem BioAssay.
HSP90 inh: blocks HSP90-mediated luciferase refolding in reticulocyte lysate | inhibition, % at 5.6 µM | Rabbit reticulocyte lysate, luciferase refolding luminescence, 3 h | AID 1789 | 0.91% of 290,000 active;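 active = inhibition above the screen-wide mean plus 3 SD, computed separately per campaign, cut at about 16% in these data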;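 also: inhibitors lower the luminescence because luciferase stays unfolded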
FXN GAA850 act: frataxin GAA850 promoter activation; 0.56% of 360,000 active; HEK293 lucGAA850 FXN promoter luciferase reporter, 24 h; percent of 10 µM SAHA response; activation, % at 6 µM;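 active = activation above the average of all compounds screened plus 3 SD, cutoff fixed separately per campaign, cut at about 7.5% in these data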
AI-2 QS modul: Vibrio harveyi AI-2 quorum sensing modulation; Vibrio harveyi JMH597 AI-2 luminescence/OD600 ratio, 9 h; hits give low values; strain lacks LuxN and CqsS sensors; 0 = neutral-control median; activity change, % at 7.5 µM; 0.4% of 300,000 active; AID 2094; in the data active = activity change below about -75%, passing the limit was not always enough;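 also: luminescence divided by OD600 gain over 9 h not by final OD600 alone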
SMARCA2 activ: SMARCA2 function activation, primary screen; MG213 cells, MMTV-luciferase reporter, dexamethasone, overnight; activation, % at 9.1 µM; 1% of 370,000 active; AID 652017; in the data active = activation above about 7.8%
HSF1 inh: HSF1 inhibition; NIH3T3-HGL HSE-luciferase, MG132-induced, luminescence 8 h; hits give low values; activity change, negative = inhibition, % at 7.5 µM (by protocol); 0.77% of 300,000 active;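 active = more than half of replicate wells show activity change below -50%, luminescence cut by over half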;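 also: luciferase reports HSF-1 transcriptional activity via heat shock element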
PG9 Ab binder: small molecules binding HIV-1 gp120 antibody PG9; TR-FRET gp120-PG9 antibody binding; inhibition, % at 6.7 µM; 0.43% of 360,000 active; AID 624416; in the data active = inhibition above about 8.5%
SMARCA2 act conf: SMARCA2 activation, confirmation screen. shares compounds with SMARCA2 activ. MG213 cells, MMTV-luciferase with dexamethasone, luminescence, overnight; MG213 cells expressing E1A, Rb sequestered; DMSO wells 0%, reference activator 100%. activation, % at 9.1 µM. 30% of 3,500 active. AID 652260;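 active = activation above its plate's cutoff, the mean activation of tested wells plus 3 SD, cut at about 7.9% in these data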
GAL4-VP16 Luc: counter-screen for SMARCA2 activators: GAL4-VP16 luciferase reporter activation; activation, % at 9.1 µM; HEK293 GAL4-VP16 pG5luc reporter, luciferase luminescence; scaled: DMSO wells 0%, SAHA wells 100%; 41% of 3,500 active; shares compounds with SMARCA2 activ;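 active = activation above the solvent-only control well mean plus 3 SD, averaged across control plates, cut at about 5.2% in these data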
A number is an active result; i = inactive; ? = inconclusive; nt = no result given. In the library only some 3.4% were active in any assay of this set; here they are far more common.

SMILES	HSP90 inh	FXN GAA850 act	AI-2 QS modul	SMARCA2 activ	HSF1 inh	PG9 Ab binder	SMARCA2 act conf	GAL4-VP16 Luc
COc1cc(/C=N/N(C)c2ccccc2)ccc1O	i	i	i	9.3	i	i	i	9.9
COc1cc2ccccc2cc1C(=O)Nc1ccc(N2CCN(C)CC2)cc1	nt	i	i	19	i	i	9.7	8.8
O=C(NCCc1ccccc1)c1cnc2sccn2c1=O	i	i	i	9.6	i	i	8.3	9.4
CCOC(=O)c1ccc(Nc2ncnc3c2cnn3C)cc1	i	i	i	i	i	i	nt	nt
Cc1ccc(CNC(=O)C2=NNC(=O)CC2)cc1	i	i	i	12	i	i	i	7.9
COc1ccc(C2CC(=O)C(c3ccccc3OC)=CN2Cc2ccccc2)cc1 (configuration not stated)	nt	nt	nt	i	nt	i	nt	nt
O=C1c2ccccc2C(=O)c2c(NCCCN(CCO)CCO)cccc21	i	i	i	15	i	i	40	i
Cc1occc1C(=O)Nc1ccc(Br)cc1F	i	i	i	10.4	i	i	16.1	10.0
Cc1ccc(S(=O)(=O)NN=CC2(c3ccccc3)CC2)cc1	nt	i	nt	9.8	nt	i	i	i
O=C(O)c1cc(-c2ccc3ccccc3n2)nc2ccccc12	i	i	i	13.2	i	i	i	7.7
Cc1cc(C)n2nc(C(=O)Nc3ccc4c(c3)OCO4)cc2n1	i	i	i	11	i	i	18	9.7
Cc1ccc(S(=O)(=O)NCC2CCN(C(=O)C(=O)c3cccs3)CC2)cc1	nt	nt	nt	i	nt	i	nt	nt
CN(C)c1ccc(/C=C/C(=O)c2ccc3c(c2)OCO3)cc1	nt	i	nt	8.0	nt	i	i	i
O=C(NN=Cc1ccco1)c1cccnc1	nt	nt	nt	i	nt	nt	nt	nt
C[C@@H]1CCCCO[C@@H](CN(C)Cc2ccc(C(=O)O)cc2)[C@@H](C)CN([C@H](C)CO)C(=O)c2cc(NS(C)(=O)=O)ccc2O1	nt	nt	nt	i	nt	i	nt	nt
CC(=O)Nc1nc(C)c(C(C)=O)s1	i	i	i	i	i	i	nt	nt
COc1ccc2sc3cccc(NCCN(C)C)c3c(=O)c2c1	nt	nt	nt	29	nt	i	40	i
COc1ccc(CNCCC2(Cc3ccccc3)CC(C)N(C)CC2C)cc1OC (configuration not stated)	i	i	i	8.3	i	i	i	i
Cc1cccn2cc(-c3c[nH]c4ccccc34)nc12	i	i	i	17	i	i	i	10
Cc1ccc(NC(=O)[C@@H](Cc2ccccc2)NC(=O)[C@H]2O[C@@H](n3ccc(=O)[nH]c3=O)[C@H](O)[C@@H]2O)cc1C	nt	nt	nt	i	nt	i	nt	nt
COc1cccc(CSc2nc3ccncc3[nH]2)c1	i	i	i	9.3	i	i	i	7.0
Cc1cc(C)c2nc3nc(C)c(C)cc3c(N)c2c1	i	i	i	17	i	i	50	i
O=C(NNc1nc2cc3c(cc2s1)OCO3)c1ccc(F)cc1	i	i	?	i	i	i	nt	nt
Cc1ccnc2ccc(-c3nc4ccccc4o3)cc12	i	i	nt	i	nt	i	nt	nt
CCCCN=Cc1c(C)[nH]n(-c2ccccc2)c1=S	i	i	i	i	i	i	nt	nt
SMILES	HSP90 inh	FXN GAA850 act	AI-2 QS modul	SMARCA2 activ	HSF1 inh	PG9 Ab binder	SMARCA2 act conf	GAL4-VP16 Luc
COc1ccc(OCc2cccc(C(=O)Nc3ccc(CN4CCCCC4)cc3)c2)cc1	i	i	i	9.9	i	i	9.4	14
CCOc1ccc(OCc2cccc(C(=O)Nc3ccc(CN4CCCCC4)cc3)c2)cc1	i	i	i	12	i	i	14	10
Cc1ccc(CN2CCCCC(NC(=O)c3cccc(F)c3)C2=O)cc1 (configuration not stated)	nt	nt	nt	i	nt	nt	nt	nt
CCCCNC(=O)C1C(c2ccccc2)=Nc2ccccc2N1C(=O)c1ccc2c(c1)OCO2 (configuration not stated)	nt	nt	nt	i	nt	i	nt	nt
COc1cccc2cc(C(=O)C3=C(O)C(=O)N(CCN4CCOCC4)C3c3ccc(Cl)cc3)oc12 (configuration not stated)	i	i	i	i	i	i	nt	nt
CCCc1cc(=O)oc2c(CN(CC)CC)c(O)c(Cl)cc12	i	i	i	9.4	i	i	i	i
COC(=O)C1=C(C)N(Cc2ccc(Cl)cc2)C(=S)NC1c1ccc(Cl)cc1 (configuration not stated)	nt	nt	nt	i	nt	i	nt	nt
COc1ccccc1OCc1cc(C(=O)N(C)CCC2CCCCO2)no1 (configuration not stated)	i	i	i	10.5	i	i	i	10.9
O=S1(=O)CC2c3ccc(F)cc3CN2CN1Cc1ccc(F)cc1 (configuration not stated)	nt	nt	nt	i	nt	nt	nt	nt
O=C1c2ccccc2C(=O)N1c1ccc(Cl)cn1	i	i	i	8.1	i	i	i	i
COc1ccccc1N1CCN(C2=Nc3cccc4cccc2c34)CC1	i	i	i	9.2	i	i	22	6.5
CCOC(=O)[C@H]1[C@H]2COc3cc(OC)ccc3[C@@H]2N2C(=O)CN(CCc3c[nH]c4ccccc34)C(=O)[C@@]12C	nt	i	nt	i	nt	i	nt	nt
O=C1COc2ccc(C(=O)COC(=O)c3nc(Cl)ccc3Cl)cc2N1	nt	i	nt	i	nt	i	nt	nt
CCCCNC(=O)C[C@H]1C[C@@]2(C(=O)OC)C(=C[C@H](COCc3ccccc3)O[C@@H]2C)N(Cc2ccccc2)C1=O	nt	nt	nt	i	nt	nt	nt	nt
CCCn1c(=S)[nH]c2sc3c(c2c1=O)CCCC3	i	i	i	i	i	i	nt	nt
S=C1SCN(Cc2cccnc2)CN1Cc1cccnc1	i	i	i	12	-86	i	i	i
CC[C@H](C)C(=O)O[C@H]1CCC=C2C=C[C@H](C)[C@H](CC[C@@H]3C[C@@H](O)CC(=O)O3)[C@H]21	i	i	i	11	i	i	i	i
O=C(O)[C@@H]1[C@@H]2C[C@@H]2CN1c1ncccc1[N+](=O)[O-]	i	i	i	9.9	i	i	i	i
Cc1ccc(Cn2c(=N)c(C(=O)NC3CCCCC3)cc3c(=O)n4ccccc4nc32)cc1	i	i	i	i	i	i	nt	nt
O=C(CCn1nnc(-c2cccs2)n1)N1CCOCC1	nt	nt	nt	i	nt	nt	nt	nt
C[C@H](NS(=O)(=O)c1ccc2c(c1)OCCCO2)C(=O)N1CCN(Cc2ccc(C#N)cc2)CC1	nt	i	nt	8.8	nt	i	i	i
COc1cccc(C(=O)Nc2cccc(-c3ccc(N4CCOCC4)nn3)c2)c1OC	nt	i	i	12.1	i	i	10.6	15.4
CC(=O)Nc1cc(C)c(S(C)(=O)=O)c(C)c1	i	i	i	8.1	i	i	i	i
Cc1nc2ccccc2cc1OCc1ccc(Cl)cc1	i	i	i	i	i	i	nt	nt
